The list is not random: actives were taken first. Their share in the collection is about 4.7%.
D1 ag = activates the human D1 dopamine receptor | P21728 | HEK293 T-REx D1 cells, calcium flux, agonist mode | activation, % at 2 µM | actives 1% (n = 360,000) | AID 504660
Target sequence (P21728 whole entry, looked up): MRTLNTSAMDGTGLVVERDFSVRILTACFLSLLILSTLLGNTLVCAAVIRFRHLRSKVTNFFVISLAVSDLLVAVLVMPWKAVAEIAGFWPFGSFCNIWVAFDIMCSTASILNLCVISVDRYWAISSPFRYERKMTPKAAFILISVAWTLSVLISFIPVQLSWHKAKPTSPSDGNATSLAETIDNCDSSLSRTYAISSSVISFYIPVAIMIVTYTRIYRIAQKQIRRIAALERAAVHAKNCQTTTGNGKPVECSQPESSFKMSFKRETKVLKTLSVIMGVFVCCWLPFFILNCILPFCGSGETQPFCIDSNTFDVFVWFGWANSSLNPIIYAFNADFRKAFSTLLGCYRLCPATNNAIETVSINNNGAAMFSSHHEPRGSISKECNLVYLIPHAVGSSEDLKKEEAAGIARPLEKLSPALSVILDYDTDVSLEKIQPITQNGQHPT
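Agonism was scored from calcium flux recorded over 180 s (1 read/s) after pintool compound addition, following a 10-cycle baseline. Cells were inducible force-coupled HEK293 TREx D1, plated overnight at 30 C and loaded with no-wash calcium dye.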
TRHR ag = TRH receptor (human) agonism; TRHR cells, calcium flux fluo-8, FDSS agonist mode; actives 0.18% (n = 360,000); P34981; activation, % at 2 µM
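TRHR-expressing cells, plated overnight in medium with 10% serum, were loaded with fluo-8 calcium dye at room temperature. After a 10 s baseline, library compound was pin-added and calcium release was recorded kinetically (ex 480/em 530) as agonist response.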
D1 antagonist = antagonists of human D1 dopamine receptor | P21728 | HEK293 TREx D1 cells, calcium flux, dopamine EC80; hits give low values | activity change, negative = inhibition, % at 10 µM | actives 3.2% (n = 360,000) | AID 504652; in the data active = activity change below about -30%
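Tetracycline-induced HEK293 Trex D1 cells, force-coupled to calcium, dye-loaded; compounds added and read 180 s, then EC80 dopamine added and calcium flux tracked kinetically another 180 s.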
TRHR enhancer = allosteric enhancers of human TRH receptor | P34981 | actives 0.66% (n = 360,000) | enhancement, % at 2 µM | TRHR cells, fluo-8 calcium fluorescence, EC20 TRH enhancement; in the data active = enhancement above about 30%
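TRHR-expressing cells loaded with fluo-8 calcium dye were read kinetically (ex 480/em 530) during compound addition, then stimulated with an EC20 of TRH (10 nM final). Enhancement of the Gq-mediated intracellular calcium response was scored.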
D1 potentiator = potentiators of human D1 dopamine receptor. P21728. HEK293 TREx D1 cells, calcium flux, dopamine EC20 potentiation. potentiation, % at 10 µM. actives 0.036% (n = 360,000). AID 504651; in the data active = potentiation above about 30%
Numbers stand for hits. Rule as the data show it, unless noted: active = activation above about 30%; inactive = the rest.

Results for O=C1CN=C(c2ccccc2Cl)c2cc(Cl)ccc2N1Cc1cccc(Cl)c1 ?
D1 ag: inactive; TRHR ag: inactive; D1 antagonist: inactive; TRHR enhancer: inactive; D1 potentiator: inactive

Results for Cc1cccc(N2CCN(CCc3ccccc3)CC2)c1C ?
D1 ag: 38.8; TRHR ag: inactive; D1 antagonist: -50.6; TRHR enhancer: inactive; D1 potentiator: inactive

Results for O=C(Nc1ccc2c(c1)OCO2)c1cccn(Cc2cccc(F)c2)c1=O ?
D1 ag: inactive; TRHR ag: inactive; TRHR enhancer: inactive; D1 potentiator: inactive

How did O=C(Nc1ccc2c(c1)OCO2)c1cccn(Cc2ccccc2)c1=O do in these assays?
D1 ag: inactive; TRHR ag: inactive; TRHR enhancer: inactive; D1 potentiator: inactive

Results for O=C1NC(=O)N(c2ccc3c(c2)OCO3)C(=O)/C1=C/c1ccc(N2CCCC2)o1 ?
D1 ag: 33.2; TRHR ag: inactive; D1 antagonist: inactive; TRHR enhancer: inactive; D1 potentiator: inactive

What do the screens show for `CCOc1ccc(CN(CCc2ccc3c(c2)OCO3)Cc2cccc(C)c2)cc1`?
D1 ag: inactive; TRHR ag: inactive; D1 antagonist: inactive; TRHR enhancer: inactive; D1 potentiator: inactive

What do the screens show for `O=c1c2ccccc2nc(/C=C/c2ccccc2O)n1-c1ccc(Br)cc1`?
D1 ag: inactive; TRHR ag: inactive; D1 antagonist: inactive; TRHR enhancer: inactive; D1 potentiator: inactive

How did Cc1ccc(N2C(=O)CC(=O)NC2=O)cc1 do in these assays?
D1 ag: inactive; TRHR ag: inactive; D1 antagonist: inactive; TRHR enhancer: inactive; D1 potentiator: inactive

Results for C[N+]1(CC2COC(c3ccco3)O2)CCCCC1 (configuration not stated) ?
D1 ag: inactive; TRHR ag: inactive; D1 antagonist: -33; TRHR enhancer: inactive; D1 potentiator: inactive

How did O=C(Cc1ccc([N+](=O)[O-])cc1)N1CCN(Cc2ccc3c(c2)OCO3)CC1 do in these assays?
D1 ag: inactive; TRHR ag: inactive; D1 antagonist: -36; TRHR enhancer: inactive; D1 potentiator: inactive

What do the screens show for `COC(=O)C(O)(c1ccc(NC(=O)NC2CCCCC2)cc1)C(F)(F)F` (configuration not stated)?
D1 ag: inactive; TRHR ag: inactive; D1 antagonist: inactive; TRHR enhancer: inactive; D1 potentiator: inactive

What do the screens show for `CC(C)c1ccc(NC(=O)CN2C(=O)CN=C(c3ccccc3)c3ccccc32)cc1`?
D1 ag: inactive; TRHR ag: inactive; D1 antagonist: inactive; TRHR enhancer: inactive; D1 potentiator: inactive

Results for O=C1CC(c2c(F)cccc2Cl)c2c(c3ccccc3oc2=O)O1 (configuration not stated) ?
D1 ag: inactive; TRHR ag: inactive; D1 antagonist: inactive; TRHR enhancer: inactive; D1 potentiator: inactive

How did Cc1ccc2c(c1)C(Cc1nc3ccccc3c(=O)n1-c1ccc(Br)cc1)C(=O)N2 (configuration not stated) do in these assays?
D1 ag: inactive; TRHR ag: inactive; D1 antagonist: inactive; TRHR enhancer: inactive; D1 potentiator: inactive

Results for Nc1ccc2cc(Br)ccc2c1 ?
D1 ag: inactive; TRHR ag: inactive; D1 antagonist: -31.1; TRHR enhancer: inactive; D1 potentiator: inactive

What do the screens show for `Cc1ccc(N2CCN(CCc3ccccc3)CC2)cc1`?
D1 ag: inactive; TRHR ag: inactive; D1 antagonist: -44.2; TRHR enhancer: inactive; D1 potentiator: inactive

Results for FC(F)(F)c1ccc2c(c1)nnn2C1CCN(Cc2nnnn2Cc2ccccc2)CC1 ?
D1 ag: inactive; TRHR ag: inactive; D1 antagonist: -42; TRHR enhancer: inactive; D1 potentiator: inactive

What do the screens show for `CCOC(=O)C(NC(=O)C(Cc1ccc(N(CCCl)CCCl)cc1)NC(C)=O)C(C)C` (configuration not stated)?
D1 ag: inactive; TRHR ag: inactive; D1 antagonist: inactive; TRHR enhancer: inactive; D1 potentiator: inactive

What do the screens show for `CCN(CC)c1ccc(C=C2C(=O)N(C)C(=S)N(C)C2=O)o1`?
D1 ag: 50.2; TRHR ag: inactive; D1 antagonist: inactive; TRHR enhancer: inactive; D1 potentiator: inactive

What do the screens show for `O=c1c2ccccc2nc(/C=C/c2ccccc2F)n1-c1cccc(O)c1`?
D1 ag: inactive; TRHR ag: inactive; D1 antagonist: inactive; TRHR enhancer: inactive; D1 potentiator: inactive

What do the screens show for `[O-][n+]1onc2c1CCC1N(O)CCC21O` (configuration not stated)?
D1 ag: inactive; TRHR ag: inactive; D1 antagonist: -30.0; TRHR enhancer: inactive; D1 potentiator: inactive

Results for CC1=NCCc2c1[nH]c1cc(O)ccc21 ?
D1 ag: 405; TRHR ag: inactive; D1 antagonist: inactive; TRHR enhancer: inactive; D1 potentiator: inactive

What do the screens show for `CCOc1ccc(NC(=O)Cn2cc(C(=O)c3ccccc3)c3ccccc32)cc1`?
D1 ag: inactive; TRHR ag: inactive; D1 antagonist: inactive; TRHR enhancer: inactive; D1 potentiator: inactive

Results for CCC1(CC)C(=O)N(C)C(=O)NC1=NC ?
D1 ag: inactive; TRHR ag: inactive; D1 antagonist: -34.6; TRHR enhancer: inactive; D1 potentiator: inactive

How did CCOc1cc(CNC(C)C(O)c2ccccc2)cc(Cl)c1OCC (configuration not stated) do in these assays?
D1 ag: 39; TRHR ag: inactive; D1 antagonist: inactive; TRHR enhancer: inactive; D1 potentiator: inactive

Results for O=C(Nc1ccc(OC(F)(F)F)cc1)c1cccn(Cc2ccccc2Cl)c1=O ?
D1 ag: inactive; TRHR ag: inactive; D1 antagonist: inactive; TRHR enhancer: inactive; D1 potentiator: inactive

Results for Cc1ccc(Cn2cccc(C(=O)Nc3nnc(C)s3)c2=O)cc1 ?
D1 ag: inactive; TRHR ag: inactive; TRHR enhancer: inactive; D1 potentiator: inactive

What do the screens show for `Cc1ccc2c(c1)C1CN(C)CCC1N2C(=O)Nc1cccc(Cl)c1` (configuration not stated)?
D1 ag: inactive; TRHR ag: inactive; D1 antagonist: -96; TRHR enhancer: inactive; D1 potentiator: inactive

What do the screens show for `CCOc1ccc2nc(NC(=O)c3cccn(Cc4ccccc4Cl)c3=O)sc2c1`?
D1 ag: inactive; TRHR ag: inactive; D1 antagonist: inactive; TRHR enhancer: inactive; D1 potentiator: inactive

How did O=C(C(Cc1ccccc1)NS(=O)(=O)c1cccc2nsnc12)N1CCC2(CC1)OCCO2 (configuration not stated) do in these assays?
D1 ag: inactive; TRHR ag: inactive; D1 antagonist: inactive; TRHR enhancer: inactive; D1 potentiator: inactive

Results for COC(=O)C(O)(c1ccc(NC(=S)NC(=O)c2ccc(Cl)cc2Cl)c(C)c1)C(F)(F)F (configuration not stated) ?
D1 ag: 45.9; TRHR ag: inactive; D1 antagonist: -51.9; TRHR enhancer: inactive; D1 potentiator: inactive

How did CNC(C)Cc1ccccc1Sc1ccc(O)cc1 (configuration not stated) do in these assays?
D1 ag: inactive; TRHR ag: inactive; D1 antagonist: -58.8; TRHR enhancer: inactive; D1 potentiator: inactive
